Data published in PubChem BioAssay (NCATS).
Results filed as inconclusive are left out. Active and inactive are the calls of the source. Calls come from the whole dose curve; as a rule, active = well fitted curve in the direction sought with a large enough effect; inconclusive = small, poorly fitted or top-dose-only effect, or another doubt; inactive = no such curve, though single readings can be large; an effect the other way counts as inactive or inconclusive.

Tests used:
[1] = system: KB-3-1; experiment: Cytotoxic Profiling of Annotated Libraries Using Quantitative High-Throughput Screening (AID 1296008); conditions: Five cell lines viability, CellTiter-Glo ATP luminescence, 48-72 h; max response: stronger effect = lower value; note: nearly all actives have a fitted effect of over 60% in size; for max response: % is set by controls: 0 for no effect and ±100 for the full control effect
Method in brief: (§1)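 Compounds were pin-transferred onto cells and incubated 48 or 72 hr at 37 degree Celsius, 95% humidity. CellTiter-Glo was added, plates sat 10 min at room temperature, then ATP-coupled luminescence was imaged as the viability read-out.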

[2] = system: NIH3T3; experiment: as above; conditions: Five cell lines viability, CellTiter-Glo ATP luminescence, 48-72 h; max response: stronger effect = lower value
Method in brief: as §1

[3] = system: CRL-7250; experiment: qHTS assay to identify novel small-molecules to repurpose for Merkel cell carcinoma treatment (AID 1296009); conditions: MCC and control cell lines, CellTiter-Glo viability, 72 h; at 44.8 µM (top of the series) unless noted; note: nearly all actives have a fitted effect of over 60% in size
Method in brief: (§2)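 Viability readout: ATP luminescence (CellTiter-Glo) after 72 hr drug exposure at 37 degree celsius. Dose-response format was 8 points for NPC and 11 points for MIPE; data normalized to in-plate controls.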

[4] = system: HEK293T; experiment: as above; conditions: MCC and control cell lines, CellTiter-Glo viability, 72 h; at 44.8 µM (top of the series) unless noted
Method in brief: as §2

[5] = system: C33A; experiment: Primary qHTS to identify gynecologic anti-cancer compounds using libraries of approved drugs and bioactive compounds (AID 1345084); conditions: Gynecologic cancer cell panel viability, ATPlite luminescence, 48 h; series mostly up to 57.5 µM; note: % is set by controls: 0 for no effect and ±100 for the full control effect; nearly all actives have a fitted effect of over 55% in size
Method in brief: (§3)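 Cells, 1,000 per well, plated 16 h, then exposed 48 h at 37 C to compounds. Viability by ATPlite luminescence after 15 min at room temperature.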

[6] = system: CAOV3; experiment: as above; conditions: Gynecologic cancer cell panel viability, ATPlite luminescence, 48 h; series mostly up to 57.5 µM
Method in brief: as §3

[7] = system: CASKI; experiment: as above; conditions: Gynecologic cancer cell panel viability, ATPlite luminescence, 48 h; series mostly up to 57.5 µM
Method in brief: as §3

[8] = system: Es-2; experiment: as above; conditions: Gynecologic cancer cell panel viability, ATPlite luminescence, 48 h; series mostly up to 57.5 µM
Method in brief: as §3

[9] = system: HeLa; experiment: as above; conditions: Gynecologic cancer cell panel viability, ATPlite luminescence, 48 h; series mostly up to 57.5 µM
Method in brief: as §3

[10] = system: Hek293T; experiment: as above; conditions: Gynecologic cancer cell panel viability, ATPlite luminescence, 48 h, control line for the selectivity index; series mostly up to 57.5 µM
Method in brief: as §3

[11] = system: JEG-3; experiment: as above; conditions: Gynecologic cancer cell panel viability, ATPlite luminescence, 48 h; series mostly up to 57.5 µM
Method in brief: as §3

[12] = system: OV90; experiment: as above; conditions: Gynecologic cancer cell panel viability, ATPlite luminescence, 48 h; series mostly up to 57.5 µM
Method in brief: as §3

[13] = system: HACAT; experiment: qHTS assay to identify novel small-molecules to repurpose for Merkel cell carcinoma treatment (AID 1296009); conditions: MCC and control cell lines, CellTiter-Glo viability, 72 h; at 44.8 µM (top of the series) unless noted; note: nearly all actives have a fitted effect of over 60% in size
Method in brief: as §2

[14] = system: NIH3T3; experiment: as above; conditions: MCC and control cell lines, CellTiter-Glo viability, 72 h; at 44.8 µM (top of the series) unless noted
Method in brief: as §2

COc1c(C(C)C)cc2c(c1O)[C@@]1(C(=O)O)CCCC(C)(C)C1CC2 (stereo not given in full)
inactive: outcome [1] | max response [2] 0.972% | outcome [3] | outcome [4] | Potency [5] | Potency [6] | Potency [7] | Potency [8] | Potency [9] | Potency [10] | Potency [11] | Potency [12]

CCCN1CCO[C@H]2c3cc(O)ccc3OC[C@@H]21
inactive: outcome [1] | outcome [2] | outcome [3] | outcome [4] | Potency [5] | Potency [6] | Potency [7] | Potency [8] | Potency [9] | Potency [10] | Potency [11] | Potency [12]

COc1cc(CCNCc2ccccc2O)c(OC)cc1C#N
inactive: outcome [1] | max response [2] 4.5% | outcome [3] | outcome [13] | Potency [5] | Potency [6] | Potency [7] | Potency [8] | Potency [9] | Potency [10] | Potency [11] | Potency [12]

COC(=O)C1(C)CCC(O)C2(C)c3c(O)cc(C(C)C)cc3C(O)C(OC(C)=O)C12 (stereo not given)
inactive: outcome [1] | max response [2] 0.503% | outcome [3] inactive [at 17.4 µM] | outcome [4] inactive [at 17.4 µM] | Potency [5] | Potency [6] | Potency [7] | Potency [8] | Potency [9] | Potency [10] | Potency [11] | Potency [12]

CCC(C)(OC(C)=O)C(=O)O[C@H]1[C@H](OC(C)=O)C[C@@H]2[C@@](C)([C@@H]3C[C@H]4C=CO[C@H]4O3)[C@H](C)C[C@H](OC(C)=O)[C@@]2(COC(C)=O)[C@@]12CO2 (stereo not given in full)
inactive: max response [1] 8.14% | outcome [2] | outcome [3] inactive [at 17.4 µM] | outcome [13] inactive [at 17.4 µM] | outcome [4] inactive [at 17.4 µM] | outcome [14] inactive [at 17.4 µM] | Potency [5] | Potency [6] | Potency [7] | Potency [8] | Potency [9] | Potency [10] | Potency [11] | Potency [12]

C[C@H]1C(=O)O[C@H]2[C@H](O)[C@]34C5OC(=O)[C@]3(O[C@@H]3OC(=O)[C@H](O)C34[C@H](C(C)(C)C)[C@H]5O)C12O (stereo not given in full)
inactive: outcome [1] | outcome [2] | outcome [3] inactive [at 17.4 µM] | outcome [13] inactive [at 17.4 µM] | outcome [14] inactive [at 17.4 µM] | Potency [5] | Potency [7] | Potency [8] | Potency [9] | Potency [10] | Potency [11] | Potency [12]

CC[C@H]1CN2CC[C@H]1C[C@H]2[C@H](O)c1ccnc2ccc(OC)cc12
inactive: max response [1] 0.288% | outcome [2] | outcome [3] | outcome [13] | Potency [5] | Potency [7] | Potency [8] | Potency [9] | Potency [10] | Potency [11]

COCC1OC(=O)c2coc3c2C1(C)C1=C(C3=O)C2CCC(=O)C2(C)CC1O (stereo not given)
inactive: outcome [1] | outcome [2] | outcome [3] | outcome [13] | outcome [4] | outcome [14] | Potency [5] | Potency [6] | Potency [7] | Potency [8] | Potency [9] | Potency [10] | Potency [11] | Potency [12]

CC1C/C=C/C(O)C(O)CC/C=C/c2cc(O)cc(O)c2C(=O)O1 (stereo not given)
inactive: max response [1] 0.529% | max response [2] 3.47% | outcome [3] | outcome [4] | Potency [5] | Potency [6] | Potency [7] | Potency [8] | Potency [9] | Potency [10] | Potency [11] | Potency [12]

C/C=C(\C)C(=O)OC1CC2C(C)(C)OC(=O)CC(OC(C)=O)C2(C)C2CC(OC(=O)C(C)C)C3(C)C(c4ccoc4)CC4OC43C12C (stereo not given)
inactive: max response [1] 7.39% | max response [2] 0.059% | outcome [3] inactive [at 17.4 µM] | outcome [13] inactive [at 17.4 µM] | Potency [5] | Potency [6] | Potency [7] | Potency [8] | Potency [9] | Potency [10] | Potency [11] | Potency [12]

C1=C2CCCN[C@H]2[C@@H]2C[C@H]1[C@H]1CCCCN1C2
inactive: outcome [1] | outcome [2] | outcome [3] | outcome [14] | Potency [5] | Potency [6] | Potency [7] | Potency [8] | Potency [9] | Potency [10] | Potency [11] | Potency [12]

CC1=C2C(=O)C3[C@@H](CC=C4C[C@@H](O)CC[C@@]43C)[C@@H]2CC[C@]12O[C@@H]1C[C@H](C)CN[C@H]1[C@H]2C (stereo not given in full)
inactive: outcome [1] | outcome [2] | outcome [3] inactive [at 17.4 µM] | outcome [13] inactive [at 17.4 µM] | outcome [14] inactive [at 17.4 µM] | Potency [5] | Potency [6] | Potency [7] | Potency [8] | Potency [9] | Potency [10] | Potency [11] | Potency [12]

CC[C@H]1CN2CC[C@H]1C[C@@H]2[C@@H](O)c1ccnc2ccc(OC)cc12
inactive: max response [1] 5.11% | outcome [2] | outcome [3] | outcome [13] | outcome [4] | Potency [5] | Potency [6] | Potency [7] | Potency [8] | Potency [9] | Potency [10] | Potency [11] | Potency [12]
